Measured values reported in PubChem BioAssay (EPA / NIEHS).
“And” between values parts separate entries of the source, which are not always exact repeats. Identical values can stand only once. Records with an inconclusive call do not appear. Some compounds were tested as several samples or in several runs, with calls that do not always agree. The source made the active and inactive calls. The calls were made as follows, unless noted: active = hit-call score of the fitted dose curve at least 0.9, where 1 is the maximum; inactive = score below 0.9.

Legend:
[1] = read-out: Collagen I, COL1A1 (gene 1277); test: BSK_MyoF_CollagenI: BioMAP Diversity Plus: MyoF Assay for Collagen I Biomarker Activity (AID 2284238); settings: primary human lung fibroblasts
Procedure, shortened: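 Primary human lung fibroblasts (MyoF system) treated 24 h; Collagen I quantified by ELISA and fitted in positive direction against DMSO. Parallel SRB total-protein staining assessed overt cytotoxicity.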

[2] = read-out: Collagen III, COL3A1 (gene 1281); test: BSK_MyoF_CollagenIII: BioMAP Diversity Plus: MyoF Assay for Collagen III Biomarker Activity (AID 2284239); settings: primary human lung fibroblasts
Procedure, shortened: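 Primary human lung fibroblasts (BioMAP MyoF system) exposed 24 h. Collagen III measured by ELISA; positive-direction fit relative to DMSO.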

[3] = CCTE_Mundy_HCI_hNP1_Casp3_7: CCTE's Caspase-Glo 3/7 Assay in human neuroprogenitor cells for Apoptosis, Mundy Lab (AID 2284240)
Procedure, shortened: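 Neuroepithelial-lineage stem cells from WA09 embryonic cells were treated with chemicals after 40–44 h of culture. Twenty-four hours later, caspase-3/7 activation was detected luminescently after a 30 min room-temperature reagent step, with DMSO as baseline.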

[4] = CCTE_Mundy_HCI_hNP1_CellTiter: CCTE's Cell Titer-Glo 2 Assay in human neuroprogenitor cells for Viability, Mundy Lab (AID 2284241; active = hit-call score of the fitted dose curve at least 0.9, where 1 is the maximum)
Procedure, shortened: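 Measures ATP content in human neural progenitors derived from WA09 embryonic cells. Read-out at 26.5 hours after dosing, with DMSO serving as the negative control and baseline.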

[5] = read-out: Interleukin 17F (IL17F), IL17F (gene 112744); test: BSK_BT_xIL17F: BioMAP Diversity Plus: BT Assay for Interleukin 17F (IL17F) Biomarker Activity (AID 2284243); settings: primary human B cells with PBMC
Procedure, shortened: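 Human PBMC co-cultured with B cells, compound exposure 24 h; secreted IL-17F quantified by Luminex xMAP, referenced to DMSO control. PBMC viability measured in parallel by Alamar Blue reduction.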

[6] = read-out: Actin alpha 1 (ACTA1), ACTA1 (gene 58); test: BSK_MyoF_ACTA1: BioMAP Diversity Plus: MyoF Assay for Actin alpha 1 (ACTA1) Biomarker Activity (AID 2284244); settings: primary human lung fibroblasts
Procedure, shortened: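 Measured by ELISA: alpha-smooth muscle actin in human primary lung fibroblasts 24 h after dosing, with DMSO as baseline and upward signal change as the fitted direction.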

[7] = read-out: Interleukin 2 (IL2), IL2 (gene 3558); test: BSK_BT_xIL2: BioMAP Diversity Plus: BT Assay for Interleukin 2 (IL2) Biomarker Activity (AID 2284245); settings: primary human B cells with PBMC
Procedure, shortened: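 Secreted interleukin-2 from human B cell/PBMC co-cultures, measured 24 h post-dosing by Luminex multiplex immunoassay. Upward-direction curve fitting against DMSO baseline.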

[8] = read-out: Collagen IV, COL4A1 (gene 1282); test: BSK_MyoF_CollagenIV: BioMAP Diversity Plus: MyoF Assay for Collagen IV Biomarker Activity (AID 2284247); settings: primary human lung fibroblasts
Procedure, shortened: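 Activity is scored as a signal increase over DMSO in an ELISA for Collagen IV, measured on human lung fibroblasts at 24 h after chemical treatment. Cytotoxicity is checked in parallel cultures by sulforhodamine B total-protein staining.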

[9] = read-out: Monokine induced gamma interferon (MIG), CXCL9 (gene 4283); test: BSK_KF3CT_MIG: BioMAP Diversity Plus: KF3CT Assay for Monokine induced gamma interferon (MIG) Biomarker Activity (AID 2284248); settings: primary human keratinocytes with fibroblasts
Procedure, shortened: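 Human keratinocyte–foreskin fibroblast co-culture; MIG measured by ELISA 24 h after chemical dosing, fitted upward versus DMSO. Cytotoxicity was assessed in parallel cultures by SRB total-protein staining read at 560 nm.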

[10] = read-out: Collagen I, COL1A1 (gene 1277); test: BSK_hDFCGF_CollagenI: BioMAP Diversity Plus: hDFCGF Assay for Collagen I Biomarker Activity (AID 2284250); settings: primary human foreskin fibroblasts
Procedure, shortened: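 Cells were primary human foreskin fibroblasts treated for 24 h. Collagen I levels were then determined by ELISA and compared against DMSO controls.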

[11] = read-out: Interferon-inducible T-cell alpha chemoattractant (ITAC), CXCL11 (gene 6373); test: BSK_hDFCGF_ITAC: BioMAP Diversity Plus: hDFCGF Assay for Interferon-inducible T-cell alpha chemoattractant (ITAC) Biomarker Activity (AID 2284251); settings: primary human foreskin fibroblasts
Procedure, shortened: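 ELISA readout of I-TAC after 24 h chemical exposure; human dermal foreskin fibroblast primary cells. Positive-direction fitting vs DMSO baseline. Parallel SRB total-protein staining (0.1% SRB after 10% TCA fixation, 560 nm) flags cytotoxicity.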

[12] = read-out: Plasminogen activator inhibitor-1 (PAI1), SERPINE1 (gene 5054); test: BSK_KF3CT_PAI1: BioMAP Diversity Plus: KF3CT Assay for Plasminogen activator inhibitor-1 (PAI1) Biomarker Activity (AID 2284252); settings: primary human keratinocytes with fibroblasts
Procedure, shortened: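 Signal is PAI-1 detected by ELISA in a human skin-derived keratinocyte/fibroblast co-culture, 24 h after dosing; DMSO served as negative control and baseline.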

[13] = read-out: Monocyte Chemoattractant Protein-1 (MCP1), CCL2 (gene 6347); test: BSK_IMphg_MCP1: BioMAP Diversity Plus: IMphg Assay for Monocyte Chemoattractant Protein-1 (MCP1) Biomarker Activity (AID 2284253); settings: primary human endothelial cells with macrophages
Procedure, shortened: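 Human venular endothelial cells co-cultured with macrophages; MCP-1 measured by ELISA 24 hours post-dose and fitted against DMSO. Cytotoxicity monitored by SRB total-protein staining in parallel cultures.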

[14] = read-out: Interleukin-8 (IL8), CXCL8 (gene 3576); test: BSK_KF3CT_IL8: BioMAP Diversity Plus: KF3CT Assay for Interleukin-8 (IL8) Biomarker Activity (AID 2284254); settings: primary human keratinocytes with fibroblasts
Procedure, shortened: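 Human keratinocyte/foreskin fibroblast co-culture dosed 24 h; IL-8 measured by ELISA relative to DMSO. Parallel cultures stained with SRB for total protein to flag cytotoxicity.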

[15] = read-out: Plasminogen activator inhibitor-1 (PAI1), SERPINE1 (gene 5054); test: BSK_MyoF_PAI1: BioMAP Diversity Plus: MyoF Assay for Plasminogen activator inhibitor-1 (PAI1) Biomarker Activity (AID 2284256); settings: primary human lung fibroblasts;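 also: PAI-1 read 24 h after compound addition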
Procedure, shortened: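 Primary human lung fibroblasts treated with chemical for 24 h; PAI-1 levels quantified by ELISA relative to DMSO. Cytotoxicity was assessed in parallel cultures by SRB total-protein staining (0.1% SRB after 10% TCA fixation, 560 nm).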

CD69, CD69 (gene 969) = test: BSK_IMphg_CD69: BioMAP Diversity Plus: IMphg Assay for CD69 Biomarker Activity (AID 2284257); settings: primary human endothelial cells with macrophages
Procedure, shortened: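 Human venular endothelial cells co-cultured with macrophages; CD69 quantified by ELISA 24 h after compound addition. Activity fitted in the positive direction relative to DMSO baseline; cytotoxicity tracked in parallel cultures via SRB total-protein staining.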

[16] = read-out: Basic fibroblast growth factor (bFGF), FGF2 (gene 2247); test: BSK_MyoF_bFGF: BioMAP Diversity Plus: MyoF Assay for Basic fibroblast growth factor (bFGF) Biomarker Activity (AID 2284246); settings: primary human lung fibroblasts
Procedure, shortened: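 In this multiplexed cell system, lung fibroblasts (human primary) receive test chemical for 24 h before ELISA detection of bFGF; DMSO defines baseline and the analysis direction is positive.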

[17] = read-out: Eotaxin 3, CCL26 (gene 10344); test: BSK_BF4T_Eotaxin3: BioMAP Diversity Plus: BF4T Assay for Eotaxin 3 Biomarker Activity (AID 2284258); settings: primary human bronchial epithelial cells with fibroblasts
Procedure, shortened: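 Co-culture of human bronchial epithelial cells and dermal fibroblasts, exposed to chemicals for 24 h versus DMSO. Eotaxin-3 quantified by ELISA; cytotoxicity checked in parallel cultures by sulforhodamine B total-protein staining.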

Measured: AC50

O=C(O)CCC(F)(F)C(F)(F)C(F)(F)F
inactive: [1] | [2] | [3] | [4] | [5] | [6] | [7] | [8] | [9] | [10] | [11] | [12] | [13] | [14] | [15] | CD69, CD69 (gene 969)

C=CC(=O)OCC(F)(F)C(F)(F)C(F)(F)C(F)(F)C(F)(F)C(F)(F)C(F)(F)C(F)F
inactive: [1] | [2] | [7] | [16] | [8] | [9] | [10] | [12] | [13] | [14] | [15] | CD69, CD69 (gene 969) | [17]
active: [5] 18.8 µM | [6] 30 µM and 19.5 µM | [7] 44.5 µM | [11] 30 µM

O=C=NCc1cccc(CN=C=O)c1
inactive: [1] | [2] | [5] | [6] | [7] | [16] | [8] | [15]

CNS(=O)(=O)C(F)(F)C(F)(F)C(F)(F)C(F)(F)C(F)(F)C(F)(F)C(F)(F)C(F)(F)F
inactive: [1] | [2] | [6] | [7] | [16] | [9] | [10] | [11] | [12] | [13] | [15] | CD69, CD69 (gene 969)
active: [5] 16.4 µM and 7.34 µM | [8] 2.71 µM and 3.58 µM | [12] 7.81 µM | [14] 8.13 µM and 9.41 µM

CC(C)(C)c1cc(CCC(=O)NCCCCCCNC(=O)CCc2cc(C(C)(C)C)c(O)c(C(C)(C)C)c2)cc(C(C)(C)C)c1O
active: [5] 5.33 µM | [7] 1.36 µM
inactive: [1] | [2] | [6] | [16] | [8] | [15]

NC(=O)C(F)(F)C(F)(F)C(F)(F)F
inactive: [1] | [2] | [5] | [6] | [7] | [16] | [8] | [9] | [10] | [11] | [12] | [13] | [14] | [15] | CD69, CD69 (gene 969)

NC(=O)C(F)(F)C(F)(F)C(F)(F)C(F)(F)C(F)(F)C(F)(F)C(F)(F)F
active: [7] 30 µM | CD69, CD69 (gene 969) 23.5 µM
inactive: [1] | [2] | [3] | [4] | [5] | [6] | [7] | [16] | [8] | [9] | [10] | [11] | [12] | [13] | [14] | [15] | CD69, CD69 (gene 969)
